Out of some 45,000 compounds screened, about 65 (0.1%) were called active. The entries come from a sample that favours actives as a whole. Values without a mark were called inactive. Calls follow the shape of the dose curve; as a rule, active = well fitted activation curve with a large enough effect; inconclusive = small, poorly fitted or top-dose-only effect; inactive = no such curve, though single readings can be large or run the other way.
These molecules were tested against Galactocerebrosidase (Homo sapiens) (UniProt P54803) (assay: A Novel Cell-Based Assay to Identify Small Molecules for B -Galactocerebrosidase). Conditions: 145M-Twi-hGALC-G270D cells (Twitcher mouse brain line with human GALC G270D), HMU-beta-Gal fluorescence, 48 h; series mostly up to 57.5 µM; activation: at the top concentration.
Chain of Galactocerebrosidase (Homo sapiens) (P54803 whole entry G286D): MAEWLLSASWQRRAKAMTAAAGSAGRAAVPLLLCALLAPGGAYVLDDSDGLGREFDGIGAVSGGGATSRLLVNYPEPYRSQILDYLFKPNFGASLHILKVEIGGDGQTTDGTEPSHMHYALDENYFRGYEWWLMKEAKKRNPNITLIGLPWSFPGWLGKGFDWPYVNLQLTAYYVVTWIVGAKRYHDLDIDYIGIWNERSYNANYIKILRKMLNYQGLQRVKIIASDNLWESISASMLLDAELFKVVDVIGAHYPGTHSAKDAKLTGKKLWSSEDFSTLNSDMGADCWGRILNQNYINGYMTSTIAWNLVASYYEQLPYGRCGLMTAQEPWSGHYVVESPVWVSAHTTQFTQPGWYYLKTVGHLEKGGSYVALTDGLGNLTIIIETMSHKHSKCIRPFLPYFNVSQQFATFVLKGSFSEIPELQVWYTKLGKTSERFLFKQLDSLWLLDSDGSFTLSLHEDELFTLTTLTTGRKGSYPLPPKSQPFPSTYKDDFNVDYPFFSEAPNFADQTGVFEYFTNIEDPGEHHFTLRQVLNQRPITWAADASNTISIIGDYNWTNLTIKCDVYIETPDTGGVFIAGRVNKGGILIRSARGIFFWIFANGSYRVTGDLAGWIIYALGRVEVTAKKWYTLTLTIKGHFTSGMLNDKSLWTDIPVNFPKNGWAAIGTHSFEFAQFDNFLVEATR
Excerpt: Lysosomal storage diseases (LSDs) are caused by genetic mutations in genes encoding proteins important for normal lysosomal function. Globoid cell leukodystrophy (GLD), mostly known as Krabbe disease, is a prototype of the neurological LSDs caused by deficiency of beta-galactocerebrosidase (GALC). In brain specimens of GLD patients, psychosine levels are substantially elevated. At elevated concentrations, psychosine becomes cytotoxic to neuronal cells, particularly to oligodendrocytes (OLG), neural cells responsible for myelin formation. Therefore, the biochemical disturbances in GLD are manifested by different degrees of brain demyelination resulting in a broad spectrum of neurological manifestations. Most of the FDA-approved therapies are based on enzyme replacement therapeutic (ERT) agents, which treat non-neurological symptoms of Gaucher disease, Fabry disease, few mucopolysaccharidoses and Pompe disease. Unfortunately, in GLD, a primarily neurological LSD, ERT agents, as large molecular weight molecules unable to cross the blood-brain barrier, which makes this an inefficacious therapeutic approach. In GLD, increasing the residual GALC activity just above the critical threshold (~10% of wild type enzymatic activity), the cytotoxic levels of psychosine will be reduced, avoiding the OLGs apoptosis and the subsequent demyelination process. This will translate in disease stabilization and amelioration of GLD patient symptoms.
A cell-based assay in 1,536-well plate format was developed to implement a quantitative high-throughput screening (qHTS) assay using GLD-disease relevant cells to identify small molecules that produce enhancements of the residual enzymatic activity levels of mutants GALC found and prevalent in GLD patients. Compounds that are active may therefore have some therapeutic application for GLD. After the treatment of live cells for a determined period, using a fluorescent GALC specific substrate, the mutant residual GALC activity is measured. This cell-based qTHS assay was used to screen part of the MLPCN library for small molecule able to increase the mutant GALC enzymatic activity. In this assay, increased fluorescent signal corresponds to enhanced levels of mutant GALC residual enzymatic activity. Activation is the desired outcome for this assay.
NIH Chemical Genomics Center [NCGC]
NIH Molecular Libraries Probe Centers Network [MLPCN]
Assay Submitter (PI): Gustavo Maegawa MD,PhD, University of Florida, Gainesville, FL
2)#Two cell lines were established for the assay: 145M-Twi-hGALC-G270D (brain-derived Twitcher cell line stably expressing human GALC-G270D) and 145M-Twi-hGALC-WT (same 145M-Twi stably expressing human GALC wild type). The Twitcher is the murine C57B/6 model for GLD with naturally occurring homozygous nonsense GALC mutation. The 145M-Twi cell line was established at Maegawa lab (Ribbens J et al 2014).
a.#Media: DMEM/F12 (1:1) with 10% fetal bovine-serum (FBS) with penicillin/streptomycin (PS-1X - 100 I.U./mL of penicillin+100 ug/mL of streptomycin).
b.#The 6-Hexadecanoylamino-4-methylumbelliferyl-b-D-galactoside (HMU-B-gal) substrate was prepared as per Wiederschain et al 1992. Using 20-mL borosilicate tubes, 2.20 mg of HMU-b-Gal was added in each tube to prepare substrate-film with a final air-nitrogen stream evaporation to remove all diluent solvents.
c.#The HMUb-Gal substrate buffer consists of 0.2 M Na2HPO4 (sodium phosphate dibasic)/ 0.1 M Citric Acid with the pH adjusted to 5.2 using HCl. Sodium Azide at 0.02% and Sodium Taurocholate (NaTC) at 1 mg/mL were added to this substrate buffer.
d.#The HMU-b-Gal stopping buffer consist of 0.5 M NaHCO3 (sodium bicarbonate) /0.5 M Na2CO3 (sodium carbonate). […] Triton X-100 at 0.25% was added.
4)#Preparation of HMU-b-Gal substrate tubes
Adding 18.6 mL of the HMUb-Gal substrate buffer to each 20-mL tube (2.20 mg of HMU-b-Gal) will reach a concentration of 0.2 mM. Vortex well the tube until the solution is fully homogenized (clear cloudy solution). […]
Also: nearly all actives have a fitted effect of over 65% in size.
For activation in this document: 0% is about no effect.
Potency is read from the fitted curve at half-maximal effect.

SMILES	activation	Potency
COc1cc(NC(=O)CCn2nc(C)cc2C)cc(OC)c1OC	0.94%	–
COC(=O)/C=C(/C)N	-6.02%	–
Cc1ccc(Oc2c(C(F)(F)F)oc3c(CN4CCCCC4)c(O)ccc3c2=O)cc1	-11.8%	–
CCC(=O)N1c2ccccc2CC1C(=O)N1CCN(c2ccccc2)CC1 (stereo not drawn)	11.7%	–
CC(=O)Nc1c(C)nn(-c2ccccc2)c1N1CCC(C(=O)Nc2cc(Cl)ccc2C)CC1	1.89%	–
O=C(NC1CCN(Cc2ccccc2)CC1)c1ccc(Cn2c(=O)c3ccccc3n(Cc3cccc(F)c3)c2=O)cc1	-3.67%	–
O=C(O)c1ccc2c(c1)N(Cc1ccc(F)cc1)C(=O)c1ccccc1S2=O (stereo not drawn)	-9.29%	–
COc1ccc(S(=O)(=O)N2CCN(c3ccc(F)cc3)CC2)cc1-c1noc(C)n1	-17.9%	–
COc1cccc(C(=O)NC(=O)Nc2ccc(-c3cc(C(F)(F)F)nn3-c3ccccc3)cc2)c1	1.48%	–
COc1ccc(Cl)cc1NC(=O)C(C)Sc1nc2c(c(=O)[nH]1)CCCC2 (stereo not drawn)	5.09%	–
COc1ccc(OCCCn2c(C)nc3cc(C)c(C)cc32)cc1	-10.3%	–
CCCSc1nc2sc3c(c2c(=O)n1-c1cccc(Br)c1)CC(C)(C)OC3	-5.57%	–
Cc1cccc(NC(=O)Cn2c(C(F)(F)F)nc3ccccc32)c1C	5.17%	–
O=C(Nc1ccc(S(=O)(=O)N2CCC(c3nc4ccccc4s3)CC2)cc1)c1ccccc1F	-7.74%	–
CN1C(=O)c2ccccc2Sc2ccc(NC(=O)Cc3ccc(Cl)cc3)cc21	-9.11%	–
COc1cc(Cl)c(C)cc1Nc1nnc(-n2nc(C)cc2C)c2ccccc12	-10.6%	–
Cc1ccc(OCCn2c(CNc3ccccc3C)nc3ccccc32)cc1	-7.23%	–
Cc1cccc(OCCSc2nc3ccccc3n2CC(=O)N2CCCCC2)c1C	-30.3%	–
COc1ccccc1N1CCN(c2ncnc3onc(-c4cccc(Cl)c4)c23)CC1	-9.65%	–
O=C(CSc1nc(Nc2ccc(F)c(F)c2)c2ccccc2n1)c1ccc(Cl)cc1	-5.29%	–
COc1cccc(NC(=O)c2ccc3nc(CCc4ccccc4)oc3c2)c1	-18.4%	–
COc1ccc(-c2c(C)c3ccc(O)c(CN4CCCC4)c3oc2=O)cc1OC	–	39.8 µM (active)
Cc1cccc(CC(=O)N2CC(=O)Nc3ccc(F)cc3C2c2ccccc2)c1 (stereo not drawn)	-6.7%	–
Cc1cc(C)cc(OCC(=O)Nc2nc(-c3ccc(F)cc3)ns2)c1	5.22%	–

SMILES	activation	Potency
CCOCCCn1c(SCC(=O)Nc2ccc(CC)cc2)nc2ccccc2c1=O	-12.9%	–
CCOC(=O)c1ccccc1NC(=O)c1sc2nc(-c3ccc(F)cc3)cn2c1C	-13.4%	–
Cn1c(=O)c2c(nc(Oc3ccc(C#N)cc3)n2Cc2ccc(Cl)cc2Cl)n(C)c1=O	-1.55%	–
CCc1cc2c(cc3c(=O)n(CC(=O)N4CCN(c5cc(Cl)ccc5C)CC4)nc(CC)n32)s1	-11.4%	–
CC1CCCN(c2cc3c(cc2F)c(=O)c(S(=O)(=O)c2cccc(Cl)c2)cn3Cc2ccccc2)C1 (stereo not drawn)	-16.9%	–
COc1ccc(-n2ccn(CC(=O)Nc3ccc(C)c(C)c3)c(=O)c2=O)cc1OC	-14.7%	–
CCc1cc2c(cc3c(=O)n(CC(=O)NCCc4ccc(OC)c(OC)c4)ncn32)s1	-10.5%	–
COc1ccc(-c2ccc(=O)n(CC(=O)Nc3ccc(Br)cc3F)n2)cc1	-6%	–
CCc1nccn1S(=O)(=O)c1cc(Br)ccc1Br	-5.8%	–
CCn1cc2nc(SCc3cccc(F)c3)n(CCc3ccccc3)c(=O)c2n1	-27.4%	–
COc1ccc(CC(=O)Nc2nnc3n2CCS3)cc1OC	14.6%	–
CCOC(=O)c1c(C)[nH]c(C)c1S(=O)(=O)NCC(=O)NCc1cccc(C)c1	-12.1%	–
COc1cc(NC(=O)c2nn(-c3ccc(C)cc3)c(=O)c3c2c2ccccc2n3C)cc(OC)c1OC	-20.9%	–
CCOc1cc(C(=O)Nc2nnc3n2CCS3)cc(OCC)c1OCC	-19.3%	–
Cc1nn(C(C)C(=O)Nc2ccc(C(C)C)cc2)c(=O)c2c1sc1ccccc12 (stereo not drawn)	-10.5%	–
COc1cc(Cl)c(NC(=O)C(NS(=O)(=O)c2cccs2)C(C)C)c(OC)c1 (stereo not drawn)	-11.2%	–
C=Cc1ccc(Cn2c(C(=O)OC)cc3sc(C)cc32)cc1	-7.18%	–
CCc1cccc(C)c1NS(=O)(=O)c1c(C)nc2sccn2c1=O	-9.4%	–
CCn1c2c(c(=O)n3ncc(C(=O)N4CCN(c5ccccc5)CC4)c13)CN(Cc1ccc(OC)cc1)CC2	-22.7%	–
Oc1ccc(-c2nc3ccc(Cl)cn3c2Nc2ccc3c(c2)OCO3)cc1	-17%	–
COC(=O)c1ccc(NC(=O)CCc2c(C)nc3c(c(C)nn3-c3ccc(C)cc3)c2C)cc1	-11.7%	–
Cc1cc(NS(=O)(=O)c2ccc3oc(=O)c4ncn(C)c4c3c2)ccc1Br	-7.99%	–
COC(=O)c1nc(Cl)c(Cl)nc1N	-15.2%	–
CCOC(=O)c1nnn(CC(=O)NC(=O)Nc2ccccc2F)c1C(=O)OCC	-12.9%	–

Source: PubChem BioAssay AID1159614 (National Center for Advancing Translational Sciences (NCATS), 2016)
